Source: PubChem (several laboratories)
CYP2C19 activ: cytochrome P450 2C19 (human) activation; P33261; recombinant CYP2C19, luciferin-H EGE luminescence; hits give high values; 0 = fully inhibited enzyme, 1 = untreated enzyme; activation factor at 5 µM; 96,000 tested, under 10 active;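 active = activation factor of at least 2 at 5 µM in the primary screen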
Target sequence (P33261 whole entry, looked up): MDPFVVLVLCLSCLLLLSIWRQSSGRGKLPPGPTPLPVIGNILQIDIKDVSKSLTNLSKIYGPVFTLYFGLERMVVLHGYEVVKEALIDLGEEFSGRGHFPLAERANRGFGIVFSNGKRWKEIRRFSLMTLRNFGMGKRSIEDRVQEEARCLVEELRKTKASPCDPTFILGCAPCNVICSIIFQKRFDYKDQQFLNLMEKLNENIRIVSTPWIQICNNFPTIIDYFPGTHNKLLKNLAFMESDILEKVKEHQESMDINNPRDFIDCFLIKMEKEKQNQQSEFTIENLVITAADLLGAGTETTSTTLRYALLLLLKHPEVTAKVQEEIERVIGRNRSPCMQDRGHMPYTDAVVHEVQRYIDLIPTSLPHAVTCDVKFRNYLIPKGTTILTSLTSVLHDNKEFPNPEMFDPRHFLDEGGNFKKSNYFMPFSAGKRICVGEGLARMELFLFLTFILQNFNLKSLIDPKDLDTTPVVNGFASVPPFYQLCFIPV
MRP reversal: reverses drug resistance mediated by MRP; H69AR cells + 2 uM doxorubicin, CellTiter-Glo, 72 h; differential viability (reversal), % at 10 µM; 85,000 tested, 0.04% active;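 active = viability drop by adding the cancer drug above about 55%, with treated viability meeting a 40% cutoff, limit read from the data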;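 also: larger differential means the compound sensitizes cells more to doxorubicin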
MRP-1 activ: MRP-1 activation | H69AR cells + doxorubicin, viability rescue, CellTiter-Glo | viability increase, % at 10 µM | 140,000 tested, 0.61% active | AID 799;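 active = viability gain under doxorubicin at or above a set limit, the compound median plus 3 SD, cut at about 4.7% in these data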;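 also: MRP-1 overexpressing cells given doxorubicin 25 µM after compound pretreatment; 18-22 h compound pretreatment then 72 h with doxorubicin before readout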
CYP2C9 inhib: inhibitors of human CYP2C9. P11712. CYP2C9 Supersomes, luciferin-H conversion, luminescence. inhibition, % at 5 µM. 96,000 tested, 20% active;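 active = blocking of liver enzyme CYP2C9 beyond about 50% at 5 µM, limit read from the data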
CYP2C9 activ: CYP2C9 (human) activation. 96,000 tested, 1.4% active. recombinant CYP2C9, luciferin-H conversion, luminescence; hits give high values; factor 1 = untreated enzyme, 0 = blocked. activation factor at 5 µM. P11712;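 active = activation factor of 2 or more for CYP2C9 at a 5 µM dose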
CYP2C19 inh: blocks human cytochrome P450 2C19 | CYP2C19 Supersomes, luciferin-H EGE luminescence, 30 min | inhibition, % at 5 µM | P33261 | 96,000 tested, 21% active | AID 778;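 active = CYP2C19 inhibition above a set limit at 5 µM in the primary screen, cut at about 50% in these data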
Numbers stand for hits. Compounds with a hit are over-represented: about 21% of the library has one in this group of screens.

Results for CCCn1nnc(NC(=O)c2ccccc2Cl)n1 ?
CYP2C19 activ: inactive; MRP reversal: inactive; MRP-1 activ: inactive; CYP2C9 inhib: inactive; CYP2C9 activ: inactive; CYP2C19 inh: inactive

What do the screens show for `CN(c1ccc(C(=O)N2CCCCC2)cc1)S(C)(=O)=O`?
CYP2C19 activ: inactive; MRP reversal: inactive; MRP-1 activ: inactive; CYP2C9 inhib: inactive; CYP2C9 activ: inactive; CYP2C19 inh: inactive

How did CN(Cc1cccs1)C(=O)COc1cccc(-n2cnnn2)c1 do in these assays?
CYP2C19 activ: inactive; MRP reversal: inactive; MRP-1 activ: inactive; CYP2C9 inhib: inactive; CYP2C9 activ: inactive; CYP2C19 inh: inactive

Results for C=CC[N+](C)(C)C/C(Cl)=C(\Cl)c1ccccc1 ?
CYP2C19 activ: inactive; MRP reversal: inactive; MRP-1 activ: inactive; CYP2C9 inhib: 54.8; CYP2C9 activ: inactive; CYP2C19 inh: inactive

Results for CCOC(=O)C1=C(C)Nc2nnnn2C1c1c[nH]c2ccccc12 (stereo unspecified) ?
CYP2C19 activ: inactive; MRP-1 activ: inactive; CYP2C9 inhib: 84.0; CYP2C9 activ: inactive; CYP2C19 inh: 90.2

Results for Cc1nc(SCC(=O)O)c2oc3ccccc3c2n1 ?
CYP2C19 activ: inactive; MRP reversal: inactive; MRP-1 activ: inactive; CYP2C9 inhib: inactive; CYP2C9 activ: inactive; CYP2C19 inh: inactive

How did CCCCn1c(N)c(-c2nc3ccccc3s2)c2c([N+](=O)[O-])nn(CC)c(=O)c21 do in these assays?
CYP2C19 activ: inactive; MRP reversal: inactive; MRP-1 activ: inactive; CYP2C9 inhib: 67.9; CYP2C9 activ: inactive; CYP2C19 inh: inactive

How did Nc1nonc1NC(=O)NN=C1CCCCC1 do in these assays?
MRP-1 activ: inactive

How did COc1ccc(S(=O)(=O)N(CC(=O)NCc2cccnc2)c2ccc(F)cc2)cc1OC do in these assays?
MRP-1 activ: inactive

What do the screens show for `COc1cc(C(=O)NC2CCCc3ccccc32)ccc1OCC(=O)Nc1ccc(F)cc1` (stereo unspecified)?
MRP-1 activ: inactive

How did O=C(NC(=S)Nc1ccccc1N1CCOCC1)c1ccco1 do in these assays?
MRP-1 activ: inactive

How did Cc1ccc(NC(=O)CSc2n[nH]c(-c3ccncc3)n2)cc1 do in these assays?
CYP2C19 activ: inactive; MRP reversal: inactive; MRP-1 activ: inactive; CYP2C9 inhib: 94; CYP2C9 activ: inactive; CYP2C19 inh: 62

Results for O=C(CCCC(=O)N(c1ccc2c(c1)OCCO2)C(C(=O)NC1CCCCC1)c1ccc(Cl)cc1)Nc1ccccn1 (stereo unspecified) ?
CYP2C19 activ: inactive; MRP-1 activ: inactive; CYP2C9 inhib: 52; CYP2C9 activ: inactive; CYP2C19 inh: 55

What do the screens show for `CC(=O)N(C(C)=O)c1c(C#N)c(C)n(-c2ccccc2)c1C(=O)c1ccccc1`?
CYP2C19 activ: inactive; MRP reversal: inactive; MRP-1 activ: inactive; CYP2C9 inhib: inactive; CYP2C9 activ: inactive; CYP2C19 inh: 71

How did CCOC(=O)Cc1csc(NC(=O)c2cc(OC)cc(OC)c2)n1 do in these assays?
MRP reversal: inactive; MRP-1 activ: inactive

How did COc1ccc(N(CC(=O)NC2CCCCCC2)S(=O)(=O)c2c(C)nn(C)c2C)cc1 do in these assays?
CYP2C19 activ: inactive; MRP reversal: inactive; MRP-1 activ: inactive; CYP2C9 inhib: 50.2; CYP2C9 activ: inactive; CYP2C19 inh: inactive

Results for N#Cc1cnc2sc3ccccc3n2c1=N ?
CYP2C19 activ: inactive; MRP reversal: inactive; MRP-1 activ: inactive; CYP2C9 inhib: 89; CYP2C9 activ: inactive; CYP2C19 inh: inactive

What do the screens show for `Cc1ccccc1OCC(=O)OC(C(=O)c1ccccc1)c1ccccc1` (stereo unspecified)?
MRP-1 activ: inactive

Results for Cc1onc(-c2ccccc2)c1C(=O)N1CCN(C/C=C/c2ccccc2)CC1 ?
CYP2C19 activ: inactive; MRP reversal: inactive; MRP-1 activ: inactive; CYP2C9 inhib: inactive; CYP2C9 activ: inactive; CYP2C19 inh: inactive

How did CCOc1ccc(N(CC(=O)NCc2ccco2)S(=O)(=O)c2ccc(OC)c(OC)c2)cc1 do in these assays?
CYP2C19 activ: inactive; MRP reversal: inactive; MRP-1 activ: inactive; CYP2C9 inhib: 62; CYP2C9 activ: inactive; CYP2C19 inh: 98

How did CC(=O)c1ccc(NC2c3ncccc3C(=O)N2Cc2ccc(F)cc2)cc1 (stereo unspecified) do in these assays?
CYP2C19 activ: inactive; MRP reversal: inactive; MRP-1 activ: inactive; CYP2C9 inhib: inactive; CYP2C9 activ: inactive; CYP2C19 inh: 76.3

What do the screens show for `CCCCn1c(N)c(-c2nc3ccccc3s2)c2c([N+](=O)[O-])nn(C)c(=O)c21`?
CYP2C19 activ: inactive; MRP-1 activ: inactive; CYP2C9 inhib: inactive; CYP2C9 activ: inactive; CYP2C19 inh: inactive

How did O=C(COC(=O)/C=C/c1ccc(Cl)cc1Cl)Nc1cc(C(F)(F)F)ccc1N1CCOCC1 do in these assays?
MRP-1 activ: inactive

How did Cc1cc(NC(=O)CSc2nc(C(C)C)nc3sc(C)c(C)c23)no1 do in these assays?
CYP2C19 activ: inactive; MRP reversal: inactive; MRP-1 activ: inactive; CYP2C9 inhib: 54; CYP2C9 activ: inactive; CYP2C19 inh: inactive

Results for COC(=O)CC1Oc2ccccc2N(Cc2ccccc2)C1=O (stereo unspecified) ?
CYP2C19 activ: inactive; MRP reversal: inactive; MRP-1 activ: inactive; CYP2C9 inhib: 55; CYP2C9 activ: inactive; CYP2C19 inh: 90

Results for COc1cccc(OC)c1C(=O)NC(C)c1ccccc1 (stereo unspecified) ?
MRP reversal: inactive; MRP-1 activ: inactive

What do the screens show for `O=C1N/C(=N\N=C\c2cccs2)SC1Cc1cccc(Cl)c1Cl` (stereo unspecified)?
MRP-1 activ: inactive

Results for Cc1cccc(NC(=O)C2(c3ccc([N+](=O)[O-])cc3)CCCC2)c1 ?
CYP2C19 activ: inactive; MRP-1 activ: inactive; CYP2C9 inhib: inactive; CYP2C9 activ: inactive; CYP2C19 inh: 78

How did COc1ccc(NC(=O)CN2CCC3(O)CCCCC3C2c2cc(OC)ccc2OC)cc1 (stereo unspecified) do in these assays?
CYP2C19 activ: inactive; MRP-1 activ: inactive; CYP2C9 inhib: 80; CYP2C9 activ: inactive; CYP2C19 inh: 71

How did COc1ccccc1C1CC(c2cccs2)=Nc2ccccc2S1 (stereo unspecified) do in these assays?
CYP2C19 activ: inactive; MRP reversal: inactive; MRP-1 activ: inactive; CYP2C9 inhib: 80; CYP2C9 activ: inactive; CYP2C19 inh: 90
